# Experimental data published in PubChem BioAssay (Tox21).
# Records with an inconclusive call do not appear. A call without a number means that no potency is given here. Active and inactive are the calls of the source. Calls come from the whole dose curve; as a rule, active = well fitted cell-killing curve with a large enough effect in the repeat runs (not every such curve was filed as active); inconclusive = weak or mixed curves, or effect the other way; inactive = no such curve, though single readings can be large or run the other way.
# Assay: qHTS assay to identify small molecule antagonists of the farnesoid-X-receptor (FXR) signaling pathway - cell viability counter screen (AID 743221); note: nearly all actives have a fitted effect of over 50% in size
# Details: FXR-bla HEK293T viability, CellTiter-Glo luminescence, 16 h; series mostly up to 62.6 µM
# Description: National Center for Advancing Translational Sciences [NCATS]
# NIH Chemical Genomics Center [NCGC]
# U.S. Environmental Protection Agency [EPA]
# National Institutes of Environmental Health Sciences [NIEHS]
# National Toxicology Program [NTP]
# U.S. Food and Drug Administration [FDA]
# The farnesoid-X-receptor (FXR), a nuclear hormone receptor, is highly expressed in liver, intestine, kidney and adrenal cortex. Natural ligands of FXR are the bile acids (Cholic acid, Chenodeoxy cholic acid etc). FXR is an important regulator of diverse metabolic pathways, including the bile acid homeostasis, lipid and glucose metabolisms. FXR regulates the expression of target genes by binding either as a monomer or as a heterodimer with the retinoid X receptor (RXR). Numerous studies have reported that FXR exerts protective function during cholestasis, diabetes, liver regeneration, and cancer. To identify compounds that inhibit FXR signaling, GeneBLAzer FXR-UAS-bla HEK 293T cell line (Invitrogen, Carlsbad, CA) containing a beta-lactamase reporter gene under the control of a UAS response element was used to screen the Tox21 10K compound library. The cytotoxicity of the Tox21 compound library against the FXR-bla cell line was tested in parallel by measuring the cell viability using CellTiter-Glo assay in the same wells.
# Tox21 Assay Protocol Summary:
# FXR-bla cells were dispensed at 5000 cells/5uL/well in 1536-well black wall/clear bottom plates using a Multidrop Combi (Thermo Fisher Scientific, Waltham, MA) dispenser. After the assay plates were incubated at 37 C and 5% CO2 for 5 h, 23 nL of compounds dissolved in DMSO, positive controls or DMSO only was transferred to the assay plate by a Pintool station (Kalypsys, San Diego, CA), followed by addition of 1 uL Chenodeoxycholic acid (50 uM, final concentration in the wells). The assay plates were incubated at 37C for 16 h. After 1 uL of LiveBLAzerTM B/G FRET substrate was added using a Bioraptr Flying Reagent Dispenser (FRD) workstation (Beckman Coulter, Indianapolis, IN), the plates were incubated at room temperature for 2 h, and fluorescence intensity was measured by an Envision plate reader (PerkinElmer, Shelton, CT). For cell viability readout that measures cytotoxicity, 4uL/well of CellTiter-Glo reagent was added into the assay plates using a Bioraptr FRD. After 30 min incubation at room temperature, the luminescence intensity in the plates was measured using a ViewLux plate reader (PerkinElmer).
# Potency is the fitted concentration of half-maximal effect.
row,Compound,Potency
1,ClCCOCCOCCCl,inactive
2,Nc1ccc([N+](=O)[O-])c(C(F)(F)F)c1,inactive
3,COc1ccc(C(=O)Nc2nc3ccccc3c(NCc3ccccc3)c2C#N)cc1,inactive
4,CC(C)OC(=O)C(C)N(C(=O)c1ccccc1)c1ccc(F)c(Cl)c1 (stereo not given),inactive
5,COc1ccnc(CS(=O)c2nc3ccc(OC(F)F)cc3[nH]2)c1OC (stereo not given),inactive
6,CCCCCCCCCOS(=O)(=O)O,inactive
7,CCCCC,inactive
8,C[C@@H]1C[C@H]2O[C@@]3(O[C@@H]2C(C)(C)O)[C@H](O)[C@@]2(C)[C@@H]4CC[C@H]5C(C)(C)[C@@H](O[C@@H]6OC[C@@H](O)[C@H](O)[C@H]6O)CC[C@@]56C[C@@]46CC[C@]2(C)[C@@H]13,inactive
9,CC(C)(C)Cl,inactive
10,CC1OC(=O)C(C)OC1=O (stereo not given),inactive
11,CCN(CC)CCNC(=O)c1cc(Br)c(N)cc1OC,inactive
12,CC/C=C\CCOC(=O)CC,inactive
13,CCN(CC)c1ccc2c(-c3ccccc3C(=O)O)c3ccc(=[N+](CC)CC)cc-3oc2c1,inactive
14,Cc1c(N)cccc1[N+](=O)[O-],inactive
15,C=C(C)C(=O)OCC,inactive
16,O=C(O)c1ccc(S(=O)(=O)O)cc1C(=O)O,inactive
17,CC(C)(CO)[N+](=O)[O-],inactive
18,O=C(O)C1(C(=O)O)CCC1.[NH2-].[NH2-].[Pt+2],inactive
19,CC(C)Cc1ccc(C(C)C(=O)OCc2ccccn2)cc1 (stereo not given),inactive
20,NC(=O)C(c1ccccc1)(c1ccccc1)[C@@H]1CCN(CCc2ccc3c(c2)CCO3)C1,inactive

row,Compound,Potency
1,C[C@@H]1C[C@H]2[C@@H]3CCC4=CC(=O)C=C[C@]4(C)[C@@]3(F)[C@@H](O)C[C@]2(C)[C@@]1(O)C(=O)COC(=O)c1ccncc1,inactive
2,Cc1[nH]c(C)c(Cl)c(=O)c1Cl,inactive
3,OCCNCc1ccccc1,inactive
4,CCC(C)O (stereo not given),inactive
5,Cn1c(=O)cc(Oc2ccc(F)cc2F)c2cnc(NCC(C)(C)O)nc21,inactive
6,O=C1C(O)=C(O)C(=O)C(O)=C1O,inactive
7,CCC(C)c1cc(C(C)(C)C)c(O)c(C(C)(C)C)c1 (stereo not given),inactive
8,CC1CCC(=O)C1=O (stereo not given),inactive
9,Cc1cc(N)c2cc(NC(=O)Nc3ccc4nc(C)cc(N)c4c3)ccc2n1,18.8 µM (active)
10,O=C1OC(=O)C2C3C=CC(C3)C12 (stereo not given),inactive
11,O=C(O)C1(C(=O)Nc2ccc(Cl)cc2Cl)CC1,inactive
12,COc1cc2nc(N(C)CCCNC(=O)C3CCCO3)nc(N)c2cc1OC (stereo not given),inactive
13,CCCC(=O)Nc1ccc(O)c(C(C)=O)c1,inactive
14,C[Si](C)(CCCN)O[Si](C)(C)CCCN,inactive
15,NS(=O)(=O)c1ccc(N2CCCCS2(=O)=O)cc1,inactive
16,Nc1cccc(S(=O)(=O)c2cccc(N)c2)c1,inactive
17,COc1ccc(S(=O)(=O)N2C(=O)[C@@](c3ccccc3OC)(N3C[C@H](O)C[C@H]3C(=O)N(C)C)c3cc(Cl)ccc32)c(OC)c1,inactive
18,CN(C)CCN(Cc1ccccc1)c1ccccn1,inactive
19,Cc1cccc(C)c1OCC(=O)N[C@@H](Cc1ccccc1)[C@@H](O)C[C@H](Cc1ccccc1)NC(=O)[C@H](C(C)C)N1CCCNC1=O,23.7 µM (active)
20,CCC(Cl)CCC(Cl)C(Cl)CC(Cl)C(Cl)C(Cl)CCl (stereo not given),inactive
